Test results from PubChem BioAssay (NCI).
The panel holds about 83,000 compounds, 20% with a hit somewhere; the sample as a whole holds those more often.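 A percent growth of 40 corresponds to 60% growth inhibition; 0 means no net growth; -100 means all cells died. Active threshold: below 10.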 Unmarked numbers belong to inactive results. Active and inactive are the calls of the source.

The compounds below were run on ACHN renal (assay: NCI-60 one-dose screen, 48 h (100 = growth as untreated, 0 = no growth, -100 = all killed)). Settings: 10 µM unless noted.
Procedure: Growth inhibition of the ACHN human tumor cell line is measured as a screen for anti-cancer activity. Cells are grown in 96 well plates and exposed to the test compound for 48 hours. Compounds are tested at a single concentration, which is 10^-5 M for most compounds. The reported endpoint is percent growth (GI% or GIPRCNT), where numbers from 0 - 100% represent growth inhibition, and numbers from -100% - 0 represent cell death. For example, a value of 40 represents 60% growth inhibition. A value of 0 means no net growth occurred over the course of the experiment. A value of -40 indicates 40% of cells at the beginning of the experiment died by the end of the experiment. A value of -100 means all cells are dead at the end of the experiment.
NCI-60 Human Tumor Cell Lines Screen was performed using the standard one-dose NCI protocol, which is described in more detail at https://dtp.cancer.gov/discovery_development/nci-60/default.htm.
Compounds with GIPRCNT values below 10 were considered active. Activity score was based on GIPRCNT using the following formula: […]
Score is 0 for GIPRCNT values of 100 or above, 50 for GIPRCNT values of 0, and 100 for GIPRCNT values of -100.

Row | SMILES | growth
1 | O=C1CC(c2ccsc2)c2snc(-c3ccc(Cl)cc3)c2N1 (stereo not given) | 53%
2 | COc1ccc(-n2c(SCc3cc(OC)c(OC)c(OC)c3)nc3ccc(C)cc3c2=O)c(OC)c1 | 44.9%
3 | CC(C)(C)[Si](C)(C)OC1[C@@H](CNC(=O)NC(=O)CCl)O[C@@H](n2cnc3c(N)ncnc32)[C@H]1O[Si](C)(C)C(C)(C)C (stereo not given in full) | -95.8% (active)
4 | COc1cc(-c2nc(SC(C)C)nc(Nc3ccccc3C)c2C#N)cc(OC)c1OC | 101%
5 | CCCCCCCCCCCCCCCC[N+]1(C)CCOCC1 | 62.8%
6 | CN1CCC(OC2c3ccccc3CCc3ccccc32)CC1 | 97.5%
7 | Cc1ccc(S(=O)(=O)N2CCc3ccc(O)c4c3C2Cc2cc(Cl)ccc2-4)cc1 (stereo not given) | 57.1%
8 | Clc1ccc(Nc2ccnc(N3CCN(c4ccnc5cc(Cl)ccc45)CC3)n2)cc1 | 41.9%
9 | CCCCCCCCCCCCCCn1c2ccccc2c2c3c(c4c5cc(OC)ccc5oc4c21)C(=O)NC3=O | 103%
10 | COC(=O)CCC(=O)c1ccccc1 | 106%
11 | CCCN1CCN(c2ccc3nc(-c4ccc5nc(-c6ccc(C(F)(F)F)cc6)[nH]c5c4)[nH]c3c2)CC1 | -99.9% (active)
12 | COc1ncc(F)c(OC)n1 | 100%
13 | Cc1cccc2c(=O)c3c(sc12)c(NCCNCCO)nc1ccccc13 | -19.2% (active)
14 | Cc1ccc(S(=O)(=O)N2C/C(=C\c3cc(F)cc(F)c3)C(=O)/C(=C/c3cc(F)cc(F)c3)C2)cc1 | -91.4% (active)
15 | O=[N+]([O-])c1ccc(C=C2C(Cl)=C(Cl)C(Cl)=C2Cl)cc1 | 45.5%
16 | CON=C1C[C@]2(C[C@@H]3C[C@@H](C/C=C(\C)C[C@@H](C)/C=C/C=C4\CO[C@@H]5[C@H](O)C(C)=C[C@@H](C(=O)O3)[C@]45O)O2)O[C@H](/C(C)=C/C(C)C)[C@H]1C | 44.3%
17 | O=[N+]([O-])c1ccc(O)c2ncccc12 | 51.8%
18 | NS(=O)(=O)c1cc(Br)c2c(c1)S(=O)(=O)NCN2 | 111%
19 | COc1ccc2c(c1)c(=O)oc1c(C)c(OCC(C)=O)ccc12 | 97.2%
20 | Cc1ccc(S(=O)(=O)N2CCc3ccc(O)c4c3C2CCc2ccccc2-4)cc1 (stereo not given) | 93.4%

Row | SMILES | growth
21 | CCCCCCCC/C=C\CCCCCCCCOc1cccc(CC(=O)NCC[N+]2(C)CCCC2)c1 | 99%
22 | COC(=O)[C@@H]1CCCN1C(=O)[C@@H]1CCCN1C(=O)[C@@H](Cc1c[nH]c2ccccc12)NC(=S)Nc1cc(C(F)(F)F)cc(C(F)(F)F)c1 | 61.9%
23 | CCN(CC)c1ccc2c(c1)OS(=O)(=O)N=C2 | 102%
24 | Cc1nc2ccc(Cl)cc2n1C | 102%
25 | c1ccc(-c2n(Cc3ccc4ccccc4n3)c3ccccc3[n+]2Cc2ccc3ccccc3n2)cc1 | 34.2%
26 | CC(=O)Nc1ccc(S(=O)(=O)N/N=C\c2ccc(Cl)c(Cl)c2)cc1 | 98.5%
27 | O=C1C2CC3C(CC2C(=O)[N]1[Sn]([c]1ccccc1)([c]1ccccc1)[c]1ccccc1)C1(Cl)C(Cl)=C(Cl)C3(Cl)C1(Cl)Cl (stereo not given) | -99.8% (active)
28 | O=[N+]([O-])c1ccc2nc(N/N=C/c3ccc(O)cc3)sc2c1 | 47%
29 | CCN1C(=O)C2(Nc3ccccc3S2)c2cc(C)ccc21 (stereo not given) | 94.2%
30 | Clc1ccc2c(N3CCN(c4ccnc(NC5CCCCC5)n4)CC3)ccnc2c1 | 45.5%
31 | O=c1[nH]c(-c2ccncc2)nc2sc3c(c12)CCCCCC3 | 49.9%
32 | O=C(N/N=C/c1ccc2c(c1)OCO2)c1cnn2c1NC(c1ccccc1)C2 (stereo not given) | 46%
33 | COc1ccc(-c2c3c(N)c4c(nc3nc3c2c(C)nn3-c2ccccc2)CCCCC4)cc1 | 77.9%
34 | CC(C)OC1=C(Cl)C(=O)c2ccccc2C1=O | 98.5%
35 | N#Cc1ccc(C(F)(F)F)nc1N1CCC(C(=O)Nc2ccc(Cl)cc2)CC1 | 68.7%
36 | CCN(CC)c1ccc(/C=C(\C#N)c2cc3ccccc3[nH]2)cc1 | 70.7%
37 | O=c1ccc2ccccc2o1 | 93.8%
38 | CCOC(=O)c1[nH]c2cc(Cl)ccc2c1[C@@H](C(=O)NC(C)(C)C)N(CC)C(=O)CCCCC#Cc1cccc2c1CN(C1CCC(=O)NC1=O)C2=O (stereo not given in full) | 13%
39 | COc1ccccc1CNCCCCCCCCCCCCN1C(=O)c2ccc3c4c(ccc(c24)C1=O)C(=O)N(CCCCCCCCCCCCNCc1ccccc1OC)C3=O | 78.4%
40 | Oc1ccc2ccccc2c1C1NN=C(c2ccccc2)S1 (stereo not given) | 10.9%
